Laboratory results from PubChem BioAssay (NCI).
About 83,000 compounds went through this panel and 20% of them were active in at least one assay; those are over-represented in the sample as a whole.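 Values shown are percent growth following 48 h exposure of cells in 96-well plates to a single concentration of compound; below 10 was considered active.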 Calls of active or inactive are those of the source.

Legend:
Assay in all cases: NCI-60 one-dose screen, 48 h (100 = growth as untreated, 0 = no growth, -100 = all killed)
Details in all cases: 10 µM
EKVX NSCLC = tested on: EKVX NSCLC
SN12C renal = tested on: SN12C renal
UO-31 renal = tested on: UO-31 renal
TK-10 renal = tested on: TK-10 renal
ACHN renal = tested on: ACHN renal
CAKI-1 renal = tested on: CAKI-1 renal
A498 renal = tested on: A498 renal
CCRF-CEM leukemia = tested on: CCRF-CEM leukemia
MOLT-4 leukemia = tested on: MOLT-4 leukemia
SR leukemia = tested on: SR leukemia

Measured: growth

CCCN(CCC)CCC(O)c1cc2c(c3ccccc13)CCCC2 (stereo not given)
inactive: EKVX NSCLC 87.9% | SN12C renal 82% | UO-31 renal 71.4% | TK-10 renal 101% | ACHN renal 86.9% | CAKI-1 renal 96.1% | A498 renal 74.4% | CCRF-CEM leukemia 93.8% | MOLT-4 leukemia 92.9% | SR leukemia 75.3%

O=C(Nc1nc2ccc(F)cc2s1)c1cc(-c2ccc(F)cc2)n2nc(-c3ccccc3)cc2n1
inactive: EKVX NSCLC 84.1% | SN12C renal 87.5% | UO-31 renal 98.2% | TK-10 renal 113% | ACHN renal 107% | CAKI-1 renal 85.6% | A498 renal 124% | CCRF-CEM leukemia 74.5% | MOLT-4 leukemia 99.7% | SR leukemia 35%

CSc1cc(SC)ncn1
inactive: EKVX NSCLC 107% | SN12C renal 94.4% | UO-31 renal 86.7% | TK-10 renal 94% | ACHN renal 107% | CAKI-1 renal 106% | A498 renal 98.8% | CCRF-CEM leukemia 94% | MOLT-4 leukemia 105% | SR leukemia 98.2%

CCN(CC)CCNc1ccc(CO)c2oc3cc(Cl)ccc3c(=O)c12
inactive: EKVX NSCLC 88.7% | SN12C renal 76.3% | UO-31 renal 54.4% | TK-10 renal 82.7% | ACHN renal 60.9% | CAKI-1 renal 87.3% | A498 renal 50.9% | CCRF-CEM leukemia 66.6% | MOLT-4 leukemia 62.3% | SR leukemia 50.1%

C[N+](C)(C)c1ncnc2nc[nH]c12
inactive: EKVX NSCLC 89.1% | SN12C renal 108% | UO-31 renal 84% | TK-10 renal 103% | ACHN renal 91.1% | CAKI-1 renal 83% | A498 renal 98.3% | CCRF-CEM leukemia 102% | MOLT-4 leukemia 98.6% | SR leukemia 78.4%

CCc1ccc2c(c1)N(CCO)C1=C(C(=O)OC1)C2c1cc(OC)c(OC)c(OC)c1 (stereo not given)
inactive: EKVX NSCLC 29.9% | SN12C renal 28.8% | UO-31 renal 35.5% | TK-10 renal 57.9% | ACHN renal 32.2% | CAKI-1 renal 11.4% | CCRF-CEM leukemia 10.2% | MOLT-4 leukemia 11.4% | SR leukemia 12%
active: A498 renal -13.7%

CCN1CCC2(CC1)OC(c1ccccc1)C(c1ccccc1)O2 (stereo not given)
inactive: EKVX NSCLC 107% | SN12C renal 110% | UO-31 renal 87.2% | TK-10 renal 103% | ACHN renal 109% | CAKI-1 renal 111% | A498 renal 98.9% | CCRF-CEM leukemia 91.7% | MOLT-4 leukemia 96.5% | SR leukemia 96.9%

Nc1ccn(C2CC(O)C(CO)O2)c(=O)n1 (stereo not given)
inactive: EKVX NSCLC 102% | SN12C renal 108% | UO-31 renal 96.4% | TK-10 renal 148% | ACHN renal 104% | CAKI-1 renal 99.4% | A498 renal 124% | CCRF-CEM leukemia 116% | MOLT-4 leukemia 104% | SR leukemia 92.7%

COc1ccc(-c2nnc(-c3c(-c4ccccc4)nc4ncccn34)o2)cc1OC
inactive: EKVX NSCLC 114% | SN12C renal 97.3% | UO-31 renal 79% | TK-10 renal 111% | ACHN renal 88.8% | CAKI-1 renal 103% | A498 renal 117% | CCRF-CEM leukemia 96.7% | MOLT-4 leukemia 93.1% | SR leukemia 81.1%

CC(C)(C)NC/C(=C\c1ccccc1)C(=O)c1ccccc1
inactive: EKVX NSCLC 24.7% | A498 renal 64.4% | CCRF-CEM leukemia 10.7% | MOLT-4 leukemia 10.3%
active: SN12C renal -45.8% | UO-31 renal -83.3% | TK-10 renal 0.816% | ACHN renal -50.9% | CAKI-1 renal -7.54% | SR leukemia -1.67%

C=C(C(=O)c1ccccc1)C(NC(C)(C)C)c1ccccc1 (stereo not given)
inactive: EKVX NSCLC 52.3% | A498 renal 94.1%
active: SN12C renal 2.42% | UO-31 renal -51.7% | TK-10 renal 9.63% | ACHN renal -59.4% | CAKI-1 renal 6.9% | CCRF-CEM leukemia 5.75% | MOLT-4 leukemia 4.36% | SR leukemia -17.7%

NC1(C(=O)O)CSSC1
inactive: EKVX NSCLC 78.9% | SN12C renal 39.5% | UO-31 renal 57.6% | TK-10 renal 64.3% | ACHN renal 49.4% | CAKI-1 renal 101% | A498 renal 56.2% | CCRF-CEM leukemia 78.5% | MOLT-4 leukemia 87.3% | SR leukemia 89.5%

COc1ccc2c(c1)C(=O)c1c-2c(=O)n(CCCN(C)C)c2cc(OC)c(OC)cc12
active: SR leukemia 1.53%
inactive: EKVX NSCLC 113% | SN12C renal 53.1% | UO-31 renal 64.6% | TK-10 renal 102% | ACHN renal 31.9% | CAKI-1 renal 10.6% | A498 renal 85.5% | CCRF-CEM leukemia 15.4% | MOLT-4 leukemia 13.8%

O=C1OCC2=C1C(c1cccc(Cl)c1)c1cc3c(cc1N2CCO)CCC3 (stereo not given)
inactive: EKVX NSCLC 38.9% | SN12C renal 21.1% | UO-31 renal 19% | TK-10 renal 56.6% | ACHN renal 25.5% | CAKI-1 renal 11.2% | CCRF-CEM leukemia 10.4% | MOLT-4 leukemia 13.7% | SR leukemia 27.6%
active: A498 renal -20.5%

COc1ccc2c(c1)sc1nc(-c3ccccc3)c(-c3ccsc3)n12
active: A498 renal -7.5% | SR leukemia 6.49%
inactive: EKVX NSCLC 40.8% | SN12C renal 50.2% | UO-31 renal 37.8% | TK-10 renal 46.1% | ACHN renal 54.2% | CAKI-1 renal 27.9% | CCRF-CEM leukemia 23.2% | MOLT-4 leukemia 36.4%

Cc1ccc(-c2nc(/C=C3/C(=O)N(C)c4ccc(F)cc43)c3ccccn23)cc1
inactive: EKVX NSCLC 98.1% | SN12C renal 96.1% | UO-31 renal 85.8% | TK-10 renal 128% | ACHN renal 88.5% | CAKI-1 renal 105% | A498 renal 95.9% | CCRF-CEM leukemia 111% | MOLT-4 leukemia 100% | SR leukemia 97.5%

CN1CC[C@@H](c2c(O)cc(O)c3c(=O)cc(-c4ccccc4Cl)oc23)[C@@H](O)C1
active: EKVX NSCLC 9.74% | UO-31 renal -5.67% | TK-10 renal 0.554% | ACHN renal -14.1% | CAKI-1 renal 5.1% | A498 renal -40.8% | CCRF-CEM leukemia -9.53% | MOLT-4 leukemia -6.09% | SR leukemia -4.82%
inactive: SN12C renal 26.8%

CCc1ccc2c(c1)N(CCO)C1=C(C(=O)OC1)C2c1ccccc1 (stereo not given)
inactive: EKVX NSCLC 104% | SN12C renal 105% | UO-31 renal 88.9% | TK-10 renal 91.8% | ACHN renal 88.6% | CAKI-1 renal 101% | A498 renal 73.4% | CCRF-CEM leukemia 91.9% | MOLT-4 leukemia 83% | SR leukemia 63.6%

Cc1cc2ccccc2nc1-c1ccccc1F
inactive: EKVX NSCLC 107% | SN12C renal 110% | UO-31 renal 97.3% | TK-10 renal 130% | ACHN renal 112% | CAKI-1 renal 99% | A498 renal 96.2% | CCRF-CEM leukemia 96.9% | MOLT-4 leukemia 111% | SR leukemia 110%

N=c1c2c(-c3ccccc3)c(-c3ccccc3)n(Cc3ccccc3)c2ncn1CCCO
active: UO-31 renal -0.199% | MOLT-4 leukemia -10.9% | SR leukemia -33.5%
inactive: EKVX NSCLC 36.5% | SN12C renal 40.3% | TK-10 renal 35.4% | ACHN renal 26.1% | CAKI-1 renal 13.9% | A498 renal 17.6% | CCRF-CEM leukemia 28.9%

O=C(CC(NC(=O)OCc1ccccc1)C(=O)OCc1ccccc1)OCc1ccccc1 (stereo not given)
inactive: EKVX NSCLC 95.7% | SN12C renal 102% | UO-31 renal 103% | TK-10 renal 97.6% | ACHN renal 104% | CAKI-1 renal 99.3% | A498 renal 68.1% | CCRF-CEM leukemia 47.5% | MOLT-4 leukemia 115% | SR leukemia 99.3%

O=C(O)c1ccc(Cl)cc1Nc1ccc(F)cc1
inactive: EKVX NSCLC 67.3% | SN12C renal 69.4% | UO-31 renal 62.5% | TK-10 renal 84.9% | ACHN renal 82.4% | CAKI-1 renal 29.1% | A498 renal 83.7% | CCRF-CEM leukemia 31.4% | MOLT-4 leukemia 56.8% | SR leukemia 57.2%

CN(C)C(=S)N/N=C\C=N/NC(=S)N(C)C
inactive: EKVX NSCLC 38.8% | SN12C renal 88.4% | UO-31 renal 31.7% | TK-10 renal 96.5% | ACHN renal 80% | CAKI-1 renal 74.1% | A498 renal 89% | CCRF-CEM leukemia 22.6% | MOLT-4 leukemia 10% | SR leukemia 35.4%

Cc1nc2ccc(CN(C)c3ccc(C(=O)N[C@@H](CCC(=O)O)C(=O)O)s3)cc2c(=O)[nH]1
inactive: EKVX NSCLC 72.9% | SN12C renal 47.7% | UO-31 renal 39.9% | TK-10 renal 48.6% | ACHN renal 34.1% | CAKI-1 renal 28.5% | A498 renal 21.5% | CCRF-CEM leukemia 33.1% | MOLT-4 leukemia 26.2% | SR leukemia 44.6%

NC1=NC(=O)C(c2ccccc2)(c2ccccc2)S1
inactive: EKVX NSCLC 107% | SN12C renal 106% | UO-31 renal 73.9% | TK-10 renal 100% | ACHN renal 107% | CAKI-1 renal 114% | A498 renal 106% | CCRF-CEM leukemia 97.1% | MOLT-4 leukemia 97.5% | SR leukemia 94.8%

Fc1ccc(-c2nnc(-c3c(-c4ccc(F)cc4)nc4ccccn34)o2)cc1
inactive: EKVX NSCLC 95.3% | SN12C renal 77.2% | UO-31 renal 83.8% | TK-10 renal 102% | ACHN renal 83.2% | CAKI-1 renal 91.1% | A498 renal 62% | CCRF-CEM leukemia 95.4% | MOLT-4 leukemia 100% | SR leukemia 47.3%

COc1cc(C)ccc1C(=O)c1ccc(C)cc1OC
inactive: EKVX NSCLC 31.2% | SN12C renal 43.2% | UO-31 renal 31.4% | TK-10 renal 38.3% | ACHN renal 60.8% | CAKI-1 renal 23.4% | CCRF-CEM leukemia 14.4% | MOLT-4 leukemia 32.3%
active: A498 renal -4.5% | SR leukemia -10.2%

COc1ccc2nc3cc(Cl)ccc3c(NCCNCC(C)O)c2c1 (stereo not given)
inactive: EKVX NSCLC 38.1% | SN12C renal 27.3% | UO-31 renal 32.4% | ACHN renal 22.6% | CAKI-1 renal 47.6% | A498 renal 37% | CCRF-CEM leukemia 19.3% | MOLT-4 leukemia 11.7%
active: TK-10 renal -15.6% | SR leukemia 2.01%
